Assay results: PubChem BioAssay (NCATS)
Values joined by “and” are separate entries in the source; they are usually repeats but may differ in a detail not shown here. Identical values can stand only once. Results filed as inconclusive are left out. Entries that show only a call come without a potency. Active and inactive are the calls of the source. Calls follow the shape of the dose curve; as a rule, active = well fitted curve in the direction sought with a large enough effect; inconclusive = small, poorly fitted or top-dose-only effect, or another doubt; inactive = no such curve, though single readings can be large; an effect the other way counts as inactive or inconclusive.

How the values were obtained:
[1] = qHTS of pediatric cancer cell lines to identify multiple opportunities for drug repurposing: Primary screen for TC32 cells (AID 1347089); also: nearly all actives have a fitted effect of over 60% in size
Summary of the method: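 TC32 cells, 500-1,000/well in growth medium, compound-treated 48 h at 37 °C; viability from CellTiter-Glo luminescence. Primary screen: MIPE 11-point (0.78 nM–46 µM final), NPC 8-point (0.59 nM–46 µM final); confirmatory at 11-point dilutions.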

[2] = qHTS of pediatric cancer cell lines to identify multiple opportunities for drug repurposing: Primary screen for SJ-GBM2 cells (AID 1347091)
Summary of the method: (§1)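 Viability measured as metabolically active cells via CellTiter-Glo luminescence following 48 hours of compound exposure, 11-point dilutions in confirmatory testing. 500-1,000 cells/well plated 5 hours before dosing; controls were DMSO and 2.3 µM bortezomib.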

[3] = qHTS of pediatric cancer cell lines to identify multiple opportunities for drug repurposing: Primary screen for A673 cells (AID 1347092); also: nearly all actives have a fitted effect of over 45% in size
Summary of the method: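 A673 cells (500-1,000 cells/well) were treated 48 hours at 37 degrees C with compounds at 11-point (0.78 nM to 46 µM) or 8-point (0.59 nM to 46 µM) dilutions. Viability read by CellTiter-Glo luminescence; concentration-response curves fitted.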

[4] = qHTS of pediatric cancer cell lines to identify multiple opportunities for drug repurposing: Primary screen for SK-N-MC cells (AID 1347093)
Summary of the method: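 Metabolically active cells were quantified by ATP-dependent luminescence (CellTiter-Glo, 15 min at room temperature) following 48 h treatment. Cells had been plated at 500-1,000 per well and settled for 5 h beforehand.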

[5] = qHTS of pediatric cancer cell lines to identify multiple opportunities for drug repurposing: Primary screen for BT-37 cells (AID 1347094)
Summary of the method: (§2)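 Phenotypic viability qHTS, 48 h compound exposure, CellTiter-Glo luminescence read-out; multi-concentration dosing so that potency and efficacy derive directly from the primary screen's curves.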

[6] = qHTS of pediatric cancer cell lines to identify multiple opportunities for drug repurposing: Primary screen for DAOY cells (AID 1347090); also: nearly all actives have a fitted effect of over 55% in size
Summary of the method: as §1

[7] = qHTS of pediatric cancer cell lines to identify multiple opportunities for drug repurposing: Primary screen for NB-EBc1 cells (AID 1347095)
Summary of the method: as §2
Potency is read from the fitted curve at half-maximal effect.

| Structure (SMILES) | Potency [1] | Potency [2] | Potency [3] | Potency [4] | Potency [5] | Potency [6] | Potency [7] |
| --- | --- | --- | --- | --- | --- | --- | --- |
| CC(C)(C)NC(=O)[C@H]1CC[C@H]2[C@@H]3CC[C@H]4NC(=O)C=C[C@]4(C)[C@H]3CC[C@]12C | inactive | 14.8 µM (active) | – | – | – | – | – |
| CCCCc1oc2ccc(NS(C)(=O)=O)cc2c1C(=O)c1ccc(OCCCN(CCCC)CCCC)cc1 | inactive | 11.8 µM (active) | 1.18 µM (active) | 21.1 µM (active) | 17.2 µM (active) and 27.6 µM (active) | – | – |
| O=S(=O)(O)CCS | inactive | inactive | inactive | – | inactive | inactive | inactive |
| CCOC(=O)[C@H](CCc1ccccc1)N[C@H]1CCc2ccccc2N(CC(=O)O)C1=O | inactive | 23.5 µM (active) | – | – | – | – | – |
| C[C@@H](CN1CC(=O)NC(=O)C1)N1CC(=O)NC(=O)C1 | inactive | inactive | – | 23.7 µM (active) and 7.43 µM (active) | 6.85 µM (active) | inactive | 3.72 µM (active) |
| COc1ccccc1OCC(O)COC(N)=O (stereo not given) | inactive | inactive | inactive | inactive | inactive | – | inactive |
| CN(Cc1cc(Br)cc(Br)c1N)C1CCCCC1 | inactive | inactive | inactive | – | inactive | inactive | – |
| CC1(C)[C@H](C(=O)O)N2C(=O)C[C@H]2S1(=O)=O | inactive | inactive | inactive | – | inactive | inactive | inactive |
| Cc1cc(NS(=O)(=O)c2ccc(N)cc2)no1 | inactive | inactive | inactive | – | inactive | inactive | inactive |
| Cc1nnc(C(=O)NC(C)(C)c2nc(C(=O)NCc3ccc(F)cc3)c(O)c(=O)n2C)o1 | inactive | inactive | inactive | inactive | inactive | – | inactive |
| Nc1nc(F)nc2c1ncn2[C@@H]1O[C@H](CO)[C@@H](O)[C@@H]1O | 18.7 µM (active) and 2.62 µM (active) | 0.935 µM (active) | 0.743 µM (active) | 33.5 nM (active) and 332 nM (active) | 0.863 µM (active) | – | 841 nM (active) and 1.05 µM (active) |
| Cc1ccnc2c1NC(=O)c1cccnc1N2C1CC1 | inactive | inactive | inactive | – | inactive | inactive | inactive |
| CS(=O)(=O)c1ccc([C@@H](O)[C@@H](CO)NC(=O)C(Cl)Cl)cc1 | inactive | inactive | inactive | inactive | inactive | – | inactive |
| O=C(O)c1cc(=O)[nH]c(=O)[nH]1 | inactive | inactive | inactive | inactive | inactive | – | inactive |
| OC(Cn1cncn1)(Cn1cncn1)c1ccc(F)cc1F | inactive | inactive | inactive | inactive | inactive | – | inactive |
| O=C(O)c1cccnc1 | inactive | inactive | inactive | – | inactive | inactive | inactive |
| Cc1cccc(N(C)C(=S)Oc2ccc3ccccc3c2)c1 | inactive | – | inactive | – | inactive | inactive | inactive |
| CCC(=O)O[C@]1(C(=O)SCF)[C@H](C)C[C@H]2[C@@H]3C[C@H](F)C4=CC(=O)C=C[C@]4(C)[C@@]3(F)[C@@H](O)C[C@@]21C | inactive | inactive | – | inactive | inactive | inactive | inactive |
| CNCC[C@H](Oc1cccc2ccccc12)c1cccs1 | inactive | inactive | 1.18 µM (active) | 1.05 µM (active) | – | – | inactive |
| COC(=O)Nc1nc2ccc(S(=O)c3ccccc3)cc2[nH]1 (stereo not given) | 1.18 µM (active) | 596 nM (active) and 14.8 µM (active) | 841 nM (active) and 9.35 µM (active) | 376 nM (active) and 8.33 µM (active) | 1.55 µM (active) | – | 473 nM (active) and 8.33 µM (active) |
| CC(C(=O)O)c1ccc2c(c1)CC(=O)c1ccccc1S2 (stereo not given) | inactive | inactive | – | – | – | – | inactive |
| NC1(c2ccc(-c3nc4ccn5c(=O)[nH]nc5c4cc3-c3ccccc3)cc2)CCC1 | – | 5.26 µM (active) and 13.3 µM (active) | 14.8 µM (active) and 21.1 µM (active) | 332 nM (active) and 266 nM (active) | 6.85 µM (active) | 18.7 µM (active) | 2.35 µM (active) and 11.9 µM (active) |
| Cc1nnc(NS(=O)(=O)c2ccc(N)cc2)s1 | inactive | – | – | 0.833 µM (active) | – | – | – |
| CC1=CC(=O)c2ccccc2C1=O | inactive | 23.5 µM (active) | 13.3 µM (active) and 14.8 µM (active) | 21.1 µM (active) and 148 nM (active) | inactive | – | 7.43 µM (active) |
| NC(N)=NC(N)=NCCc1ccccc1 | inactive | inactive | 8.41 µM (active) and 5.9 µM (active) | inactive | – | – | inactive |
| N=C(N)c1ccc(OCCCCCOc2ccc(C(=N)N)cc2)cc1 | – | inactive | 21.1 µM (active) and 14.8 µM (active) | 33.2 µM (active) | – | – | inactive |
| CNS(=O)(=O)Cc1ccc2[nH]cc(CCN(C)C)c2c1 | inactive | inactive | inactive | inactive | inactive | – | inactive |
| CC(C)(C)C(=O)OCOP(=O)(COCCn1cnc2c(N)ncnc21)OCOC(=O)C(C)(C)C | 2.64 µM (active) and 10.4 µM (active) | – | 2.11 µM (active) and 743 nM (active) | 188 nM (active) and 1 nM (active) | 3.47 µM (active) and 10.9 µM (active) | – | 2.99 µM (active) and 662 nM (active) |
